Laboratory results: PubChem BioAssay (EPA / NIEHS)
Inconclusive results are not listed. Some compounds were tested as several samples or in several runs, with calls that do not always agree. Calls of active or inactive are those of the source. Rule for the calls: active = hit-call score of the fitted dose curve at least 0.9, where 1 is the maximum; inconclusive = response in the unintended direction; inactive = score below 0.9.

biological target: Peroxisome proliferator-activated receptor gamma (Homo sapiens) (UniProt P37231); assay: NVS_NR_hPPARg: NovaScreen (NVS) Nuclear Receptor Binding Assay for human Peroxisome Proliferator-activated Receptor gamma (PPARg) (AID 2283370)
Protocol: NVS_NR_hPPARg is a biochemical, single-readout assay that uses extracted gene-proteins in a cell-free assay. Measurements were taken 2 hours after chemical dosing in a 384-well plate.NVS_NR_hPPARg is one of one assay component(s) measured or calculated from the NVS_NR_hPPARg assay. It is designed to make measurements of fluorescent polarization, a form of binding reporter, as detected with fluorescence polarization signals by Fluorescence Polarization technology.Data from the assay component NVS_NR_hPPARg was analyzed into 1 assay endpoint. This assay endpoint, NVS_NR_hPPARg, was analyzed in the positive analysis fitting direction relative to DMSO as the negative control and baseline of activity. Using a type of binding reporter, loss-of-signal activity can be used to understand changes in the binding as they relate to the gene PPARG. Furthermore, this assay endpoint can be referred to as a primary readout, because the performed assay has only produced 1 assay endpoint. To generalize the intended target to other relatable targets, this assay endpoint is annotated to the nuclear receptor intended target family, where the subfamily is non-steroidal.
Binding assays used specific radioligands (tritiated, iodinated) with non-radioactive competitive displacement ligands in agonist or antagonist protocols (as indicated) and various reference compounds and inhibitors to titrate specific binding to receptors and transporters. Most enzyme assays (CYPs, kinases, phosphatases, proteases, HDACs) used recombinant protein and specific substrates (fluorescence mostly, some colorimetric and radioactive) and inhibitors, followed by a biochemical separation of substrate and product. All assays for the biochemical HTS were initially run in duplicate at a single concentration (10 uM for CYP450 assays and 25 uM for all others). […] Each assay was run with positive and negative controls, and concurrent controls on every plate. The follow-up (secondary) screen tested active chemical-pairs in concentration series, as well as a few additional assays not tested in the primary screen, some selected negative inactives, and several cases re-run in the concentration series for confirmatory purposes.

Chain of Peroxisome proliferator-activated receptor gamma (Homo sapiens) (P37231 whole entry, looked up): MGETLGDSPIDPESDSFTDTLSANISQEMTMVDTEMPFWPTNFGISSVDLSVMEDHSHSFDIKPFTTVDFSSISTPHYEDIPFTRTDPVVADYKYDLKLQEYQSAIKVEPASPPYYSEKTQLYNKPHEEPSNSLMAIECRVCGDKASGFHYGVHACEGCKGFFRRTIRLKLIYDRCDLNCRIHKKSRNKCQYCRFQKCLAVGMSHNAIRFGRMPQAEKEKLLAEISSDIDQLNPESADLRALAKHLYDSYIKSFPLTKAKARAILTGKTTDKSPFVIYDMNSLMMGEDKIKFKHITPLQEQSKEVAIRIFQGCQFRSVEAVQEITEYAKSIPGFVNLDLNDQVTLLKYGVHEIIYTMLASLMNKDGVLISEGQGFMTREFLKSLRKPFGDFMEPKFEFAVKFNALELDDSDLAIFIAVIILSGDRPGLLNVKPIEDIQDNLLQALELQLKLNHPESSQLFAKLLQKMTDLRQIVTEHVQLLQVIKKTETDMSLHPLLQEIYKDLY

Compound	outcome	AC50
COc1ccc(C(c2ccc(OC)cc2)C(Cl)(Cl)Cl)cc1	inactive	
CCCCNC(=O)OCC#CI	inactive	
CCNc1nc(Cl)nc(NCC)n1	inactive	
C=CCC1=C(C)C(OC(=O)C2C(C=C(C)C)C2(C)C)CC1=O (stereo not given)	inactive	39.1 µM (active)
C=CC1(C)OC(=O)N(c2cc(Cl)cc(Cl)c2)C1=O (stereo not given)	inactive	
Oc1ccccc1-c1ccccc1	inactive	
CON(C)C(=O)Nc1ccc(Cl)c(Cl)c1	inactive	
COP(N)(=O)SC (stereo not given)	inactive	
CCCN(CCC)c1c([N+](=O)[O-])cc(S(N)(=O)=O)cc1[N+](=O)[O-]	inactive	0.0071 µM (active)
CCNc1nc(Cl)nc(NC(C)C)n1	inactive	
CCOC(=O)CC(SP(=S)(OC)OC)C(=O)OCC (stereo not given)	inactive	
Cc1ccc(-c2c(Cl)nc(C#N)n2S(=O)(=O)N(C)C)cc1	inactive	
CCCC1COC(Cn2cncn2)(c2ccc(Cl)cc2Cl)O1 (stereo not given)	inactive	
COc1cnc(OC)n2nc(NS(=O)(=O)c3c(OCC(F)F)cccc3C(F)(F)F)nc12	inactive	
CCCCC(CC)COC(=O)c1ccccc1C(=O)OCC(CC)CCCC (stereo not given)	inactive	
CCCCOC(=O)c1ccccc1C(=O)OCCCC	inactive	
COC(=O)c1ccccc1C(=O)OC	inactive	
CO/C=C(/C(=O)OC)c1ccccc1Oc1cc(Oc2ccccc2C#N)ncn1	inactive	
C#CCOS(=O)OC1CCCCC1Oc1ccc(C(C)(C)C)cc1 (stereo not given)	inactive	
N#Cc1nn(-c2c(Cl)cc(C(F)(F)F)cc2Cl)c(N)c1S(=O)C(F)(F)F (stereo not given)	inactive	
COc1nc(C)nc(NC(=O)NS(=O)(=O)c2ccccc2CCC(F)(F)F)n1	inactive	
Cc1cc(Cl)ccc1OCC(=O)O	inactive	
O=C(O)COc1nc(Cl)c(Cl)cc1Cl	inactive	
